PfHsp90 yeast 2 – reduces growth (ATP signal) of yeast expressing P. falciparum Hsp90; inhibition, % at 9.4 µM; 310,000 tested, 0.32% active; S. cerevisiae expressing PfHsp90, BacTiter-Glo ATP, 48 h; yeast lacking PDR1 and PDR3 efflux regulators; AID 504621;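 active means every replicate shows inhibition above about 80%, whatever the replicate mean, limit read from the data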;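 further: 0% = DMSO neutral controls and 100% = 20 µM radicicol positive controls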
SKKanGAS inh – inhibitors of SKKanGAS S. pyogenes growth in kanamycin (SK-promoter or general growth effect); BacTiter-Glo, 6 h; inhibition, % at 7.5 µM; 300,000 tested, 1.3% active;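 active means mean replicate score, as percent of positive control median, at least 50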;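 further: strain carries kanamycin resistance gene driven by streptokinase promoter and grows in 40 µg/ml kanamycin; loss of luminescence reflects streptokinase promoter inhibition or plain growth inhibition; 0% = median of DMSO wells and 100% = positive control at its reference dose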
tim23-1 inh – growth inhibitors of tim23-1 mutant yeast. S. cerevisiae tim23-1 growth, BacTiter-Glo luminescence, 24 h. inhibition, % at 20 µM. 330,000 tested, 1.3% active. AID 463212;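 active means growth inhibition of the mutant yeast at or above 50%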;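 further: temperature-sensitive mutant grown at 25 °C; plate controls were DMSO-treated mutant yeast for no effect and medium wells lacking yeast for full effect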
tim10-1 inh – inhibits growth of tim10-1 mutant yeast; S. cerevisiae tim10-1 ts strain growth, BacTiter-Glo, 24 h; 330,000 tested, 2.2% active; AID 463190; inhibition, % at 20 µM;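 active means inhibition of at least 40%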;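 further: mutant grown at 25 °C; 0% = DMSO wells with yeast and 100% = wells holding no yeast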
V-ATPase pH – regulators of yeast V-ATPase proton transport; S. cerevisiae, pHLuorin cytosolic pH fluorescence; response, % at 10 µM; 350,000 tested, 0.37% active; AID 504577; in the data active means response mostly above about 7.3%, no sharp cut-off; inactive means mostly below about 5.4%; further: actives read high
TIM10 inh – growth inhibitors of TIM10 yeast strain. S. cerevisiae TIM10 strain growth, BacTiter-Glo luminescence, 24 h. inhibition, % at 10 µM. 330,000 tested, 1.4% active;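 active means inhibition of 40% or more at the single tested concentration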;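 further: wild-type TIM10 isogenic control strain grown at permissive 25 °C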
Starred values were filed as active, the others as inactive; . = no result shown. In the library only some 4.6% were active in any assay of this set; here they are far more common.

SMILES | PfHsp90 yeast 2 | SKKanGAS inh | tim23-1 inh | tim10-1 inh | V-ATPase pH | TIM10 inh
COC(=O)c1ccc(N2C(=O)CC(N(C)Cc3ccccc3)C2=O)cc1 (stereo not drawn) | 104.4* | -7.0 | 21.7 | 11.0 | 0.9 | 37.8
COc1cccc2sc(Nc3nnc(-c4ccccc4Cl)o3)nc12 | -3.8 | 90.7* | 4.1 | 5.4 | 0.0 | -2.0
CCC(C)(C)NC(=O)CN(Cc1ccccc1Cl)C(=O)CCC(=O)Nc1cc(C)ccn1 | -89.2 | 2.0 | 13.2 | 22.9 | 0.6 | 16.0
CCOc1ccc(-n2c(C)cc(/C=C3/C(=N)N4C(=NC3=O)SN=C4S(C)(=O)=O)c2C)cc1 | -25.1 | 84.2* | 33.6 | 32.2 | -2.8 | 26.9
COc1ccc(OC)c(/C=C/c2ccc3cccc(O)c3n2)c1 | -13.2 | 89.7* | 32.9 | 34.9 | -2.3 | 0.7
Cc1cc2c(=O)n(Cc3ccco3)c(SCC(=O)N3CCCc4ccccc43)nc2s1 | 2.6 | 58.1* | 41.6 | 31.1 | 1.4 | 25.1
CC(C)c1cc(C(=O)N2CCN(C(c3ccccc3)c3ccccc3)CC2)no1 | -26.8 | -8.9 | 30.2 | 14.5 | 3.4 | 29.9
CCOC(=O)c1sc(N2C(=O)C(O)=C(C(=O)c3ccc(C)o3)C2c2cccc([N+](=O)[O-])c2)nc1C (stereo not drawn) | 27.6 | 61.3* | . | . | -0.9 | .
O=C(CSc1cccc[n+]1[O-])Nc1ccc(N2CCOCC2)cc1 | . | 0.0 | 7.9 | 14.8 | . | -2.7
COC(=O)C[C@H]1C[C@H]2c3cc(NS(=O)(=O)c4ccc(OC)cc4)ccc3O[C@H]2[C@H](CO)O1 | . | . | . | . | -0.1 | .
N#Cc1nc(-c2ccc(OCc3ccccc3)cc2)oc1NCCCn1ccnc1 | -10.4 | 44.2 | 15.6 | 14.8 | 3.3 | 16.3
c1ccc(-c2cc3c(ccc4nonc43)nn2)cc1 | 17.0 | -4.6 | 12.2 | 20.5 | 0.4 | -16.8
COc1ccccc1Nc1nc(N)nc(CN2CCC(C)CC2)n1 | . | 2.2 | 12.4 | 12.4 | -2.5 | -18.8
c1ccc(Nc2nc(NCc3ccco3)c3ccccc3n2)cc1 | 14.1 | 6.6 | -22.7 | -43.8 | 1.1 | -2.1
O=CN1CCCN(Cc2nc(-c3cccc(Cl)c3)no2)CC1 | 1.3 | 2.2 | 6.5 | 8.9 | 0.5 | 15.1
O=C(NC(=S)Nc1ccccc1N1CCCCC1)c1ccc(F)cc1Cl | -12.5 | 49.6* | 41.4 | 33.8 | -3.8 | 33.3
CCS(=O)(=O)N1Cc2ccccc2CC1C(=O)N(C)Cc1ccc(OC)c(F)c1 (stereo not drawn) | -17.2 | -2.4 | 12.0 | 3.5 | 14.9* | 18.0
Cc1sc2ncnc(N3CCC(C(=O)NNC(=O)COc4ccc(Cl)cc4)CC3)c2c1C | -10.6 | . | . | . | -0.8 | .
Cc1oc2c(c1C(=O)c1ccc(Cl)cc1)C(=O)C(=O)c1ccccc1-2 | . | 75.3* | . | . | -0.2 | .
N#C/C(=N\Nc1ccc(Cl)cc1)C(N)=S | -23.8 | 97.2* | 39.9 | 19.3 | 1.0 | 13.2
CCOC(=O)c1ccc(N2C(=O)CC(N3CCC(O)(c4ccc(Br)cc4)CC3)C2=O)cc1 (stereo not drawn) | 96.4* | 0.2 | 9.7 | 15.4 | -2.4 | 13.5
CC(Sc1nnc(-c2ccc(OC(F)F)cc2)n1N)C(=O)NCC1CCCO1 (stereo not drawn) | -7.2 | 16.3 | -1.5 | -8.8 | -4.7 | 11.7
COC(=O)c1sc(N2C(=O)C(O)=C(C(=O)c3ccc(C)o3)C2c2ccc([N+](=O)[O-])cc2)nc1C (stereo not drawn) | -44.0 | 63.2* | 0.8 | 5.8 | -1.0 | -0.3
COc1c(N2CCN(C(=S)NC3CC4CCC3C4)C(C)C2)c(F)cc2c(=O)c(C(=O)O)cn(C3CC3)c12 (stereo not drawn) | -13.1 | 101.5* | 16.4 | 12.2 | -0.5 | 12.0
CCOC(=O)c1sc(NC(=O)c2ccc(Cl)s2)cc1C | -21.6 | -6.3 | -13.4 | -25.3 | -3.5 | 3.2
CCN(CC)c1ccc(/C=N/NC(=O)CNC(=O)C2COc3ccccc3O2)c(O)c1 (stereo not drawn) | . | 58.5* | 39.7 | 6.0 | -0.1 | -13.8
COc1ccc(-c2[nH]ncc2CNCCCSC)cc1F | -20.8 | 10.0 | 14.5 | -8.4 | 14.4* | -6.2
CCN(C(=O)c1ccco1)c1nc(CC(=O)Nc2ccc(Cl)cc2)cs1 | -15.0 | -0.2 | 23.8 | -0.5 | -2.9 | 20.2
O=C(O)CSc1c(-c2ccccc2)[nH]c2ccccc12 | -10.0 | -5.7 | 20.5 | 22.7 | 17.1* | 11.8

Source: PubChem (several laboratories)
